Screens deposited in PubChem by National Center for Advancing Translational Sciences (NCATS).
Compounds with a hit are over-represented: about 3.8% of the library has one in this group of screens.
ATXN2 expr inh = reduces ATXN2 reporter expression in HEK-293 cells. HEK-293 ATXN2-luciferase reporter, luminescence, 24 h. Potency, µM (highest dose often 57 µM), without a hit: at the top dose activity change, negative = inhibition, usual class: inhibitors. actives 0.72% (n = 360,000); also: % is scaled to controls: 0 for no effect and ±100 for the full control effect; nearly all actives have a fitted effect of over 55% in size
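ATXN2-luciferase reporter cells (luciferase flanked by upstream and downstream ATXN2 gene portions) were treated 24 h at 37 °C with compounds at up to 57 uM. SteadyGlo luminescence gave expression; GF-AFC fluorescence gave viability.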
HepG2 viability = HepG2 cytotoxicity, counter-screen for TGF-b inhibitors; HepG2 CAGA-GFP viability, ATP luminescence, 18 h; Potency, µM (series often up to 46.1 µM), without a hit: top-dose activity change, negative = cytotoxicity, hits mostly cytotoxic; actives 0.76% (n = 410,000)
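HepG2 CAGA-GFP cells (1000/well, DMEM with 1% FBS) received compound, then TGF-beta at 500 pg/mL final, and were incubated 18 hours at 37 degrees C. Viability was read by CellTiter-Glo luminescence. Media-only wells were set as complete cell-killing and DMSO as no toxicity.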
TGFb SMAD3 inh = TGF-b pathway inhibition; HepG2 CAGA-GFP TGF-b/SMAD3 reporter, GFP fluorescence, 18 h; TGF-beta stimulated, 500 pg/mL final; Potency, µM (titrated, usually from 46.1 µM), without a hit: at the highest dose activity, negative = inhibition, actives largely listed as inhibitors; actives 1.2% (n = 410,000); AID 588855; also: % is scaled to controls: 0 for no effect and ±100 for the full control effect; nearly all actives have a fitted effect of over 65% in size
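HEPG2 CAGA-GFP, 1000 cells/well; 2 h settle, 37 C; cpd via pin tool; TGF-b 500 pg/mL final; 18 h, 37 C; GFP imaging ex488/em500-530; %Activity normalised to -TGF-b and +DMSO controls; CRC fit, curve class.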
ATXN viability = cell viability loss in ATXN counter-screen. S2 cells (HEK-293 line with an ATXN2-luciferase reporter) viability, CellTiter-Fluor protease fluorescence, 24 h. Potency, µM (top dose mostly 56.7 µM), usual class: cytotoxic. actives 0.49% (n = 400,000); also: nearly all actives have a fitted effect of over 40% in size
A549 tox = A549 cytotoxicity, counter-screen for Nrf2 inhibitors; A549 ARE-Fluc cells, CellTiter-Fluor viability, 18-24 h; Potency, µM (series often up to 46 µM), for inactives: top-dose activity change, negative = cytotoxicity, actives largely listed as inhibitors; actives 0.16% (n = 390,000); also: % is scaled to controls: 0 for no effect and ±100 for the full control effect
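A549 ARE-Fluc cells in 5% FBS OPTI-MEM, 5000 cells/well, rested 2 h then exposed to compounds in concentration-response for 18-24 h at 37 °C. Viability by CellTiter-Fluor fluorescence (Ex 405/Em 525) after 30 min; luciferase luminescence (BugLite, 15 min, RT) read afterwards.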
Nrf2 inh = inhibitors of Nrf2 signaling; A549 ARE-Fluc reporter, luciferase luminescence, 18-24 h; Potency, µM (top dose mostly 46 µM), for inactives: at the top dose activity change, negative = inhibition, usual class: inhibitors; actives 2.1% (n = 360,000); AID 504444; also: % is scaled to controls: 0 for no effect and ±100 for the full control effect; nearly all actives have a fitted effect of over 60% in size
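Concentration-response testing used A549 ARE_Fluc cells at 5000 cells/well. Following an 18-24 h compound incubation, viability was read by fluorescence (Ex 405/Em 525) and luciferase output by luminescence.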
* = called active by the depositor; i = inactive; ? = inconclusive; . = no result given; ! = not active in a repeat; [ ] = another dose, or the depositor's remark. Calls follow the shape of the dose curve; as a rule, active = well fitted curve in the direction sought with a large enough effect; inconclusive = small, poorly fitted or top-dose-only effect, or another doubt; inactive = no such curve, though single readings can be large; an effect the other way counts as inactive or inconclusive. Potency is read from the fitted curve at half-maximal effect.

SMILES	ATXN2 expr inh	HepG2 viability	TGFb SMAD3 inh	ATXN viability	A549 tox	Nrf2 inh
COC(=O)C(O)(c1ccc(NC(=S)NC(=O)c2ccc(Cl)cc2Cl)c(C)c1)C(F)(F)F (stereo unspecified)	?	-61%	?	i	-2%	?
O=C(O)/C=C/c1cccc(B(O)O)c1	.	7%	2%	.	14%	?
CC(C)N[C@@H]1CCn2c(=O)[nH]c3cccc(c32)[C@@H]1O	4%	.	.	.	.	.
CCOC(=O)C(O)(c1ccc(NC(=S)NC(=O)c2ccc(Cl)cc2Cl)c(C)c1)C(F)(F)F (stereo unspecified)	-16%	-97%	?	i	?	15µM*
C=C1C(=O)OC2C1CCC(C)C1(O)C=CC(=O)C21C (stereo unspecified)	11µM*	-35%	?	11µM*	-7%	6%
O[C@H]1CCCC[C@H]1N1CCC(c2ccccc2)CC1	.	.	.	i	.	.
CCc1ccc(NC(=O)c2cnc3sc(N4CCCC4)nn3c2=O)cc1	.	-8%	?	.	11%	-25%
O=S(=O)(CC1CS1)c1ccc(Oc2ccccc2)cc1 (stereo unspecified)	-7%	.	.	.	.	.
O=C(Nc1ccc(Cl)c(C(F)(F)F)c1)NC1CC2CCCC(C1)N2Cc1ccccc1 (stereo unspecified)	?	-115%	20µM*	?	-15%	-24%
COc1cccc(Nc2nc(C(N)Cc3ccc(F)cc3)cs2)n1 (stereo unspecified)	25µM*	-73%	?	?	.	.
CCOc1ccc(-c2cc(C)[n+](CCO)c(-c3ccc(OCC)cc3)c2)cc1	21%[11.3 µM]	-23%	-9%	i	-7%	12µM*
CCOC(=O)C1(CCc2ccccc2)CCN(Cc2csc(C(C)=O)c2)CC1	-25%	-29%	-25%	i	?	15µM*
CCCCOP(=O)(c1ccc(N(C)C)cc1)C(Nc1ccccc1)c1ccccc1 (stereo unspecified)	?	-95%	16µM*	?	?	?
COC(=O)C1=C(c2ccc(F)cc2OCc2ccccc2)C[C@@H]2CC[C@H]1N2C(=O)NCc1ccc(F)cc1	?	-7%	-30%	?	-15%	?
O=c1c2ccccc2sn1-c1ccc(Cl)cc1	?	-78%	?	18µM*	.	.
CCO/N=C(\CC)C1=C(O)CC(c2c(C)cc(C)cc2C)CC1=O (stereo unspecified)	36%[116 µM]	.	.	?	.	.
Cc1c(C(=O)Nc2cccc(C(F)(F)F)c2)cc(-c2ccccc2)n1CCCN1CCOCC1	-14%	.	.	.	.	.
Cc1nc(-c2cccc(NC(=O)c3ccc(Cl)c(S(=O)(=O)N4CCCC4)c3)c2)cs1	.	-9%	?	?	.	.
COc1cccc(OC)c1C1=NCC(=O)Nc2c1oc1ccc(Br)cc21	0%	-20%	16µM*	?	-13%	6%
c1ccc(-c2ccc(-c3n(-c4ccccn4)c4ccccc4[n+]3-c3ccccn3)cc2)cc1	.	-7%	18µM*	?	-13%	?
C[C@@H]1O[C@@H](O[C@H]2C[C@@H](O)[C@]3(CO)[C@H]4[C@H](O)C[C@]5(C)[C@@H](C6COC(=O)C6)CC[C@]5(O)[C@@H]4CC[C@]3(O)C2)[C@H](O)[C@H](O)[C@H]1O (stereo partly specified)	0.56µM*	-50%	?	?	?	0.41µM*
C[C@@H]1COc2cccc(N3CCN(C)CC3)c2S(=O)(=O)N1	-5%	.	.	?	.	.
O=S(=O)(c1ccc(F)c(F)c1F)N1CCN(c2ncnc3sccc23)CC1	0%	-5%	?	i	0%	13µM*
NC(Cc1ccc(C(F)(F)F)cc1)c1csc(Nc2nncc3ccccc23)n1 (stereo unspecified)	?	-79%	?	?	.	.
Cc1ccc(Cl)cc1NC(=O)Cn1c(=O)oc2cc(S(=O)(=O)N3CCCCCC3)ccc21	.	-56%	?	.	-8%	.
SMILES	ATXN2 expr inh	HepG2 viability	TGFb SMAD3 inh	ATXN viability	A549 tox	Nrf2 inh
COC(=O)C1=C(c2ccc(F)cc2OCc2ccccc2)C[C@@H]2CC[C@H]1N2C(=O)NCc1ccc([N+](=O)[O-])cc1	-12%	4%	?	?	-8%	?
CSc1cccc(CNC(=O)C2CCC(=O)N(Cc3cccc(C(F)(F)F)c3)C2)c1 (stereo unspecified)	3%	-10%	?	i	-1%	?
COc1ccc(CNCCc2ccc3c(c2)OCO3)cc1Br	.	-2%	2%	i	-1%	-5%
ClCCN(CCCl)c1ccc(C=Nc2ccc(/C=C/c3ccncc3)cc2)cc1	.	-24%	-9%	.	.	.
CCOc1cc2c(cc1OCC)-n1cccc1C(c1ccc(C(C)C)cc1)NC2 (stereo unspecified)	?	-165%	?	?	?	23µM*
CCCc1cc(N2CCN(c3ccc(OC)cc3)CC2)n2cnnc2n1	-28%	-21%	?	i	-18%	12µM*
CC1N(C)c2cc(NC(=O)c3ccco3)c(P(=O)(Nc3ccc([N+](=O)[O-])cc3)N3CCOCC3)cc2C1(C)C (stereo unspecified)	-24%	-37%	?	i	21µM*	16µM*
COc1cccc(C(c2nnnn2C2CCCCC2)N2CCC3(CC2)C(=O)NCN3c2ccccc2)c1OC (stereo unspecified)	?	-3%	22µM*	?	.	.
CC(=O)OC1=CC[C@H]2[C@@H]3CC[C@H]4C[C@H](OC(C)=O)[C@@H](OC(C)=O)C[C@]4(C)[C@H]3CC[C@]12C	0%	4%	-1%	i	10%	0%
CCCOP(=O)(c1ccc(N(C)C)cc1)C(O)c1ccc(Cl)cc1Cl (stereo unspecified)	-24%	-14%	-23%	i	-5%	?
CCc1ccc(NC(=O)c2ccc3oc(=O)n(Cc4ccccc4)c3c2)cc1	-15%	-21%	?	?	-17%	.
C[C@H]1COC(=O)[C@H](Cc2ccc(F)cc2)CC/C=C/C[C@@H](CC(=O)N(CCO)Cc2ccccc2)C(=O)N1	3%	-26%	?	?	-4%	-6%
CCCCCCn1c(N)c(C(=O)NCCN2CCOCC2)c2nc3ccccc3nc21	-15%	-89%	16µM*	i	-20%	?
COc1ccc(CNC(=O)Cn2c(=O)oc3cc(S(=O)(=O)N4CCCCCC4)ccc32)cc1	.	-36%	-2%	.	-5%	.
Oc1ccc(Cl)cc1Cc1cc(Cl)ccc1O	28µM*!	-74%	?	?	-2%	3%
O=C1CC(c2ccc(F)cc2)c2c(c3ccccc3oc2=O)O1 (stereo unspecified)	-11%	-5%	15%	?	-8%	6%
